Hsp90 Hop PPI = qHTS Assay for Disrupters of an Hsp90 Co-Chaperone Interaction; Hsp90 C-terminal peptide / TPR2A (Hop) interaction, human; AlphaScreen TPR2A-His6 binding biotin-Hsp90 C-terminal peptide; Potency, µM (highest dose often 57 µM), for the others: top-dose activity change, negative = inhibition; 71,000 compounds, 0.44% hits; AID 595, 2007; active = well fitted curve in either direction with a large enough effect; inconclusive = small, poorly fitted or top-dose-only effect, or another doubt; note: potency is the fitted concentration of half-maximal effect; % is set by controls: 0 for no effect and ±100 for the full control effect
p53ts 39C tox = qHTS Screen for Compounds that Selectively Target Cancer Cells with p53 Mutations: Cytotoxicity of p53ts Cells at the Nonpermissive Temperature; H1299-p53A138V viability at 39C, ATP luminescence, 24 h; Potency, µM (series often up to 46.1 µM), inactives show at the highest dose activity change, negative = cell killing, hits mostly cytotoxic; 130,000 compounds, 1.5% hits; AID 902, 2007; note: potency is the fitted concentration of half-maximal effect; % is set by controls: 0 for no effect and ±100 for the full control effect; nearly all actives have a fitted effect of over 55% in size
IkB signaling = IkB Signaling | ABC-DLBCL IkBa-CBG/CBR dual luciferase ratio, 4 h; response scale: scaled: untreated 0%, proteasome inhibitor 100% | Potency, µM (series often up to 57.1 µM), without a hit: at the highest dose IkBa stabilization activation | 110,000 compounds, 0.04% hits | AID 445, 2006; active = well fitted curve in the direction sought with a large enough effect in the signal ratio, not every such curve was filed as active; inconclusive = small, poorly fitted or top-dose-only effect, or a change in a side signal; the % refers to the signal ratio;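 note: potency is the fitted concentration of half-maximal effect; the direction sought is a rising ratio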
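Luminescence ratio of IκBα-fused green versus native red beetle luciferase in OCI-Ly3 cells, 4 h post-doxycycline with compound; red signal alone, scaled from basal (0%) to zero light (-100%), flagged nonspecific or cytotoxic effects.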
IMPase inh = qHTS Assay for Identifying the Cell-Membrane Permeable IMPase Inhibitors; Inositol monophosphatase 1 (Rattus norvegicus), P97697; CHO-M1 cells, IP1 accumulation, HTRF TR-FRET ratio; inhibition (IP1 accumulation), % at 46.1 µM; 120,000 tested, under 10 active; AID 901, 2007; active = well fitted curve in the direction sought with a large enough effect in the signal ratio, not every such curve was filed as active; inconclusive = small, poorly fitted or top-dose-only effect, or a change in a side signal; inactive = no such curve, though single readings can be large or run the other way; the % refers to the signal ratio;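 note: cells stimulated with carbachol in lithium chloride buffer; plate controls were DMSO basal wells for no effect and reference inhibitor wells for full effect; higher means more IMPase inhibition seen as more IP1 and lower FRET ratio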
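In this qHTS, compounds (final up to 46 uM) act on CHO-M1 cells that are then activated through the M1 receptor with carbachol, in pH 7.4 buffer containing 50 mM LiCl, for 30 min. IP1 accumulation is quantified by the IP-One immunoassay.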
FLuc inh = qHTS Assay for Inhibitors of Firefly Luciferase. Luciferin 4-monooxygenase (Photinus pyralis), P08659. purified firefly luciferase, luminescence, 8 min. Potency, µM (doses to about 57.1 µM), inactives show at the highest dose activity change, negative = inhibition, hits mostly inhibitors. 72,000 compounds, 2.2% hits; note: potency is the fitted concentration of half-maximal effect; % is set by controls: 0 for no effect and ±100 for the full control effect; nearly all actives have a fitted effect of over 40% in size
Target sequence (P08659 whole entry, looked up): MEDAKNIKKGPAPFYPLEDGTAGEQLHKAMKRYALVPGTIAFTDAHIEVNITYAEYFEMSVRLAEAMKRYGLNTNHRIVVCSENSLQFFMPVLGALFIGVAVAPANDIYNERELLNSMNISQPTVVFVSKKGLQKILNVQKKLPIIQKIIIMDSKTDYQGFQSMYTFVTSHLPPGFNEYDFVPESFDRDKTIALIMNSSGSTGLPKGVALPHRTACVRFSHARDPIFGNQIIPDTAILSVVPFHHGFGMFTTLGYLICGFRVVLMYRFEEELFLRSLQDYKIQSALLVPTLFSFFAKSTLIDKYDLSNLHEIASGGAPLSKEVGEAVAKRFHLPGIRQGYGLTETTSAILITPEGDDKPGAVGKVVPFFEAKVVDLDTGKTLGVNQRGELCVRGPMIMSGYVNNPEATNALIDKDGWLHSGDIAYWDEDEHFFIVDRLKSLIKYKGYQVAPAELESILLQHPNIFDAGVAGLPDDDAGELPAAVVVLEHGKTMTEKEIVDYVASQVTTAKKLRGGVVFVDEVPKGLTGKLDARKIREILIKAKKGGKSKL
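qHTS concentration-response profiling: light output of P. pyralis luciferase with luciferin and 10 uM ATP, imidazole buffer pH 7.2. Read by luminescence after 8-min room-temperature incubation.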
p53ts 32C tox = qHTS Screen for Compounds that Selectively Target Cancer Cells with p53 Mutations: Cytotoxicity of p53ts Cells at the Permissive Temperature; 130,000 compounds, 0.93% hits; Potency, µM (doses to about 46.1 µM), for inactives: at the top dose activity change, negative = cytotoxicity, actives largely listed as cytotoxic; H1299-p53A138V at 32C, ATP luminescence viability, 24 h;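 note: potency is the fitted concentration of half-maximal effect; 0% = DMSO and -100% = full killing by reference compound; nearly all actives have a fitted effect of over 55% in size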
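ATP-content luminescence (ATPlite) read-out after 24 h compound exposure at 32C in H1299-p53A138V cells (600/well). Tested up to 46 uM. Normalized to DMSO (0%) and 100 uM tamoxifen (100% killing); Hill-fit AC50.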
* hit, by the source's call; ? = inconclusive; nt = no result shown; ! = not confirmed by another sample; [ ] = another dose, or the depositor's remark. Only a selection was taken, and hits are over-represented in it overall. Unless noted, calls come from the whole dose curve; as a rule, active = well fitted curve in the direction sought with a large enough effect; inconclusive = small, poorly fitted or top-dose-only effect, or another doubt; inactive = no such curve, though single readings can be large; an effect the other way counts as inactive or inconclusive.

SMILES | Hsp90 Hop PPI | p53ts 39C tox | IkB signaling | IMPase inh | FLuc inh | p53ts 32C tox
C[C@H]1CCCC2(CC[N+](C)(CCC[N+](C)(C)C)CC2)C1 (stereo not given in full) | 5%[11 µM] | 7%[9.22 µM] | -1%[11.4 µM] | nt | 1%[11.4 µM] | 9%[9.22 µM]
CCOc1ccc(-c2cc(CCCC(=O)Nc3cccc(OC)c3)no2)cc1 | -4%[2.3 µM] | 0% | 3.2µM* | 5 | -29% | 3%
CCOC(=O)c1sc(NC(=O)C2CC2)cc1C | 1% | 13µM* | -2% | -14 | ? | 13µM*
O=S(=O)(NCCCCCCc1ccccc1)c1cccc2c(Cl)cccc12 | 40µM* | -16% | 0% | 8 | 1% | 23%
Cc1c(N=Cc2ccc(Cl)o2)c(=O)n(-c2ccccc2)n1C | 0% | -8% | 1% | 4 | 1% | 2%
Cc1cccc(CNc2ncncc2-c2ccccc2Cl)c1 | 4% | -11% | 1%[11.4 µM] | nt | -4%[2.29 µM] | 0%
CC(C)c1ccc(C2N=C(N)Nc3nc4ccccc4n32)cc1 (stereo not given) | nt | 10µM* | ? | ? | nt | 2%
CCCOC(=O)CN1C(=O)c2ccc(C(=O)OCCC)cc2C1=O | 1% | -1% | 1% | 1 | 1% | -3%
COc1ccc2oc(-c3ccc(O)cc3)cc(=O)c2c1 | -10% | 7.9µM* | 0%[11.4 µM] | 0 | ? | 5µM*
N#Cc1c(C(F)(F)F)cc(-c2cccs2)nc1SCC(=O)Nc1cccc(Cl)c1 | nt | -5% | 1% | 2 | nt | -2%
COc1ccc2cc3c(N)c(C(=O)N4CCCC4)sc3nc2c1 | -5% | ? | ? | -2 | ? | -29%
CCOc1ccc(-c2cc(C(=O)NCCc3ccc(OC)c(OC)c3)c3c(-c4ccc(F)cc4)[nH]nc3n2)cc1 | nt | ? | -2% | nt | nt | -24%
COc1ccc2nc(N3CCCC(C(=O)NCCCN4CCN(C)CC4)C3)sc2c1 (stereo not given) | -17% | 10µM* | 1% | -3 | ? | 13µM*
COc1ccc(-c2nc3scc(CCNS(=O)(=O)c4cccs4)n3n2)cc1 | nt | -11% | ? | nt | nt | -2%
Cc1ccc2c(C)ccc(O)c2n1 | nt | nt | nt | 11 | nt | nt
CCc1ccc(NC(=O)c2ccc3c(=O)n4nc(Nc5ccccc5C)sc4nc3c2)cc1 | nt | ? | ? | nt | nt | 13µM*
O=C(Nc1ccc(N2CCN(C(=O)c3ccccc3)CC2)cc1)c1ccc(Br)o1 | -11% | 2% | ? | 14 | 2% | 12%
Cc1ccccc1-c1nc(-c2cccnc2)no1 | 5% | -17% | 1% | -8 | ? | -12%
CCc1cccc(NC(=O)Cn2c(=O)n(CC(=O)NCCc3ccccc3)c(=O)c3ccccc32)c1 | nt | 6.3µM* | ? | 9 | nt | 10µM*
COc1ccc(O)c(C(=O)CC(=O)c2ccc(F)cc2)c1 | -26% | 6.3µM* | ? | 2 | 25µM* | 6.3µM*
O=C(COc1ccc(F)cc1)Nc1nccs1 | -1% | ? | 20% | -12 | 13µM* | ?
CCOC(=O)c1ccc(N2C(=O)c3n[nH]c(-c4cccs4)c3C2c2ccc(C(C)C)cc2)cc1 (stereo not given) | nt | 10µM* | ? | nt | nt | ?
Cc1ccccc1-c1nccc(NCCN2CCOCC2)n1 | -6% | -5% | 1%[11.4 µM] | nt | 1%[2.29 µM] | -3%
O=C(c1cc(-c2cccc(Cl)c2)on1)N1CCCCC1 | nt | -20% | 151% | nt | nt | -15%
CCCCN(C)S(=O)(=O)c1ccc(C(=O)Nc2nnc(CSC)o2)cc1 | -21% | 10µM* | 1% | -4 | 2% | -21%
COc1ccc(/C=C/C(=O)c2ccc(C)c([N+](=O)[O-])c2)cc1O | nt | nt | nt | 6 | nt | nt

Compound activity deposited in PubChem BioAssay by National Center for Advancing Translational Sciences (NCATS).
